Compound activity (PubChem)
TRPML1 ag: human mucolipin-1 channel agonism; Q9GZU1; activation, % (no concentration beside the values); TRPML1-expressing cells, Ca2+ dye fluorescence, FDSS; hit rate 0.12% among 410,000; in the data active = activation above about 50%; inconclusive = mostly about 30% to 49%
Target sequence (Q9GZU1 whole entry, looked up): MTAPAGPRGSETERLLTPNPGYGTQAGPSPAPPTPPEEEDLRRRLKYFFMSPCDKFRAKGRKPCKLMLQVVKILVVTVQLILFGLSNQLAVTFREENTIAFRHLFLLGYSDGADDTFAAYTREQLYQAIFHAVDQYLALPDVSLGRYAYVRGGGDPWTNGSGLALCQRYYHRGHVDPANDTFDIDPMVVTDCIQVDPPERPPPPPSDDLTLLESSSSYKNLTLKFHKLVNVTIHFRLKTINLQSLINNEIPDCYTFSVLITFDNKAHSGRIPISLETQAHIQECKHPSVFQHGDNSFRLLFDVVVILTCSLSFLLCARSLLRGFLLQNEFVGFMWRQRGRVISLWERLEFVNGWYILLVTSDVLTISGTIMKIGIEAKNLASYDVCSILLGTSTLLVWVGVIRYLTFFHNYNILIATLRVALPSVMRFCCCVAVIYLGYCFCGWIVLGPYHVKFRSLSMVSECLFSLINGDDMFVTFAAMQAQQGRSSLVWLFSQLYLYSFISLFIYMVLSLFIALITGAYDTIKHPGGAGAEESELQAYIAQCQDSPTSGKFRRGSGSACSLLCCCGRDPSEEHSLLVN
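Calcium fluorescence on an FDSS kinetic reader gave the read-out. Tet-induced TRPML1-DL cells were plated overnight, dye-loaded (Ca8 with quencher, 45-90 min, room temperature, dark), then read 110 s after compound addition, and again 110 s after 4uM final 54-4 (EC80).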
DRD3 agonist: D3 dopamine receptor (human) agonism; hit rate 0.58% among 410,000; D3R DiscoveRx beta-arrestin cells, luminescence, 90 min; max activation, %; AID 652048; P35462; in the data active = max activation above about 30%
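Agonist-mode cell screen: cells plated at 1500/well and incubated overnight at 37 °C, then exposed to library compounds for 90 min at 37 °C. Detection reagent was added for 30–60 min at room temperature, and luminescence was read.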
D3 antag: blocks the human D3 dopamine receptor; P35462; D3R cells, DiscoveRx beta-arrestin luminescence, antagonist mode; stronger effect = lower value; max response, negative = inhibition, %; hit rate 2.5% among 360,000; AID 652054; in the data active = max response below about -50%; inconclusive = no clear call, values can overlap the other calls
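Cells expressing the human receptor were seeded at 1500 cells/well, incubated overnight at 37 degrees C in 5% CO2, then exposed to library compounds with dopamine controls for 90 minutes at 37 degrees C before luminescent detection.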
TRPML1 inh: blocks the human TRPML1 channel | Q9GZU1 | TRPML1-inducible cells, Ca2+ dye fluorescence, FDSS; stronger effect = lower value; inhibition of EC80 agonist-evoked calcium signal | activity change, negative = inhibition, % (concentration not given with the values) | hit rate 0.02% among 390,000; in the data active = activity change below about -50%; inconclusive = between about -30% and that limit;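 note: stimulus is agonist 54-4 at its EC80 concentration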
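Calcium fluorescence in TRPML1-DL cells induced overnight with Tet: a 110 s read after compound pin addition, then a 110 s antagonist read after challenge with 54-4 at 4 uM final (EC80).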
A number is an active result; n = inactive; u = inconclusive; x = not tested or not shown. Rows were chosen to be rich in hits. Some 2.9% of all compounds tested hit in one or more screens of this group.

SMILES | TRPML1 ag | DRD3 agonist | D3 antag | TRPML1 inh
CCCCNC(=O)c1ccc(Cn2c(=S)[nH]c3c([nH]c4ccc(OC)cc43)c2=O)cc1 | n | n | -65 | n
CCn1nc(C)c(Br)c1-c1nc(-c2ccc(C)cc2)no1 | n | 35 | n | n
Cc1ccccc1NC(=O)NCCCN1CCN(c2ccccc2)CC1 | n | 50 | u | n
Cc1cccc(N(C)C(=S)Oc2ccc3ccccc3c2)c1 | n | n | -64.7 | n
CCOC(=O)c1cnc2cc(C(F)(F)F)ccc2c1Nc1ccc(F)cc1F | n | n | x | n
O=C(CCn1c(=O)oc2ccccc21)NCCCN1CCN(c2ccc(F)cc2)CC1 | n | n | -51.8 | n
Cc1cccc(C(=O)NC(=S)Nc2ccccc2C(F)(F)F)c1 | n | n | n | n
COc1ccc(NC(=O)c2cc3c(s2)-c2c(C)cccc2OC3)cc1Cl | n | n | x | n
Clc1ccccc1OCCN1CCCCC1 | n | n | -80 | n
Nc1c(CO)nnn1-c1ccccc1 | n | n | -54 | n
COc1cc(OC)cc(-c2c(C#Cc3ccsc3)c3cc(-c4ccc(OC)c(F)c4)ccc3n2C)c1 | n | 50 | n | n
Cc1nc(SCC(=O)NCC2COc3ccccc3O2)c2c(C)c(C)sc2n1 (configuration not stated) | n | 93 | n | n
Cc1ccc(S(=O)(=O)N2CCN(c3nc(-c4cncnc4)nc4ccccc34)CC2)cc1 | n | x | x | x
CCc1cccc(C)c1NC(=O)c1cc(S(=O)(=O)N(Cc2ccc(C(=O)OC)cc2)Cc2ccc(OC)c(OC)c2)ccc1F | n | n | x | n
COc1ccc(NC(=O)/C(C#N)=C/c2ccc(OCc3cc(=O)n4nc(C)sc4n3)cc2)cc1 | n | n | x | n
CC(=O)c1cccc(OCC(O)CNCC2COc3ccccc3O2)c1 (configuration not stated) | n | 37 | -51 | n
COc1ccc(C(c2nnnn2Cc2cccs2)N2CCN(c3ccccc3F)CC2)cc1OC (configuration not stated) | n | n | -81 | n
NC1C(N)C(N)C1N (configuration not stated) | n | x | x | x
CCCC(c1nnnn1C1CCCCC1)N1CCN(c2ncccn2)CC1 (configuration not stated) | n | n | u | n
O=C(c1ccc(CN2CCc3ccccc3C2)cc1)N1CCc2ccccc2C1 | n | n | -75.9 | n
c1ccc(CN2CCN(CCOCCOc3cccc4ccccc34)CC2)cc1 | n | n | u | n
Cc1ccc(N(C)C(CNS(=O)(=O)c2ccccc2)c2ccccc2)cc1 (configuration not stated) | n | n | x | n
CN(C)c1ccc(C(=O)C=Cc2ccc([N+](=O)[O-])cc2)cc1 | n | n | n | n
O=C(COC(=O)c1ccccc1OCCOc1ccccc1)Nc1ccc(Br)cc1 | n | x | x | x
O=C(CCN1CCN(Cc2ccccc2)CC1)NNC(=O)Nc1cccc([N+](=O)[O-])c1 | n | n | -50.5 | n
SMILES | TRPML1 ag | DRD3 agonist | D3 antag | TRPML1 inh
c1ccc(N2CCN(Cc3nc4ccccc4[nH]3)CC2)nc1 | n | n | n | n
Cc1cccc(/C=C/C(=O)c2cc(Br)ccc(=O)c2O)c1 | n | n | -59 | n
CC[C@]12c3[nH]c4ccc(Cl)cc4c3CCN1C(=O)[C@@H](CC(=O)NCCCn1ccnc1)C[C@@H]2C(=O)N1CCN(C(=O)c2ccco2)CC1 | n | 49.3 | n | n
COc1ccc(N2CCN(C(=O)c3ccc(CS(=O)c4cccc(Cl)c4)o3)CC2)cc1 (configuration not stated) | n | n | n | n
Cc1cc(Cl)c(OCCCCN2CCOCC2)c(Br)c1 | n | n | n | n
CCOC(=O)C1[C@H]2C(=O)N(CCCOC)C[C@]23C=C[C@H]1O3 (some centres not stated) | n | n | n | n
CCOC(=O)C1CCN(CC(=O)N2CCc3ccccc32)CC1 | n | n | -74.4 | n
O=C(COc1ccc2cc(Br)ccc2c1)N1CCCC1 | n | n | n | n
COc1ccc(C(CNC(=O)COc2ccc(Cl)c(C)c2)N2CCCCC2)cc1 (configuration not stated) | n | n | -95.3 | n
CC1CCCN(CCCOc2ccccc2-c2ccccc2)C1 (configuration not stated) | n | n | -67 | n
O=C(c1nnsc1S(=O)c1ccc(Cl)cc1)N1CCOCC1 (configuration not stated) | n | n | -50.7 | n
O=C(c1cc(-c2ccncc2)nc2ccc(Cl)cc12)N1CCN(Cc2ccc3c(c2)OCO3)CC1 | n | n | n | n
O=C(N/N=C/c1ccc(-c2ccccc2[N+](=O)[O-])o1)c1cccnc1 | n | n | -58.6 | n
O=C(c1cc(-c2ccc3c(c2)OCO3)on1)N1CCN(c2ccc(F)cc2)CC1 | n | n | n | n
Cc1ccc(/C=C/C(=O)N2CCCN(C(=O)/C=C/c3ccc(C)cc3)CC2)cc1 | n | n | -58 | n
Cc1ccc(C(=O)c2c3ccc(N)cc3nn2CCC(N)=O)cc1 | n | n | -73.2 | n
Cn1c(C(=O)NCCN2CCN(c3ccccc3F)CC2)cc2c(=O)n(C)c3ccccc3c21 | n | n | n | n
Oc1ccc(C[C@H]2CNC(=S)N2CC2CCCN2C[C@H](Cc2ccc(O)cc2)N2C[C@H](Cc3ccccc3)N(CC3CCCCC3)C2=S)cc1 (some centres not stated) | n | n | -64 | n
CC1(c2ccccc2)CC(C)(C)N(C(=O)c2cccc(Cl)c2)c2ccccc21 (configuration not stated) | n | n | x | n
c1ccc(-c2ccccc2OCCN2CCCC2)cc1 | n | n | -62.9 | n
COc1ccc(CNC(=O)CCc2c(C)c3cc4c(C)c(C)oc4cc3oc2=O)cc1OC | n | n | x | n
CCOc1ccccc1-n1nnc(-c2nc(-c3ccccc3C)no2)c1C | n | n | x | n
O=C(NCCCN1CCN(c2ccccc2F)CC1)Nc1ccc(F)cc1 | n | n | u | n
CC(=O)Nc1nnc(CSCc2ccc(F)cc2)s1 | n | n | -51 | n
CCCC(c1nnnn1C1CCCC1)N1CCN(C(=O)c2ccco2)CC1 (configuration not stated) | n | n | n | n
CC1(C(=O)Nc2ccc3c(c2)OCCO3)CSCC(=O)N1C1CCN(Cc2ccccc2)CC1 (configuration not stated) | x | n | -61 | x
Cc1cccc(NC(=O)C2CCC(CNS(=O)(=O)c3csc(C(N)=O)c3)CC2)c1C (configuration not stated) | n | n | x | n
